The sample as a whole holds a higher share of hits than the screen did.
Giardia FBPA inh-1 = inhibitors of Giardia lamblia fructose-1,6-bisphosphate aldolase | Potency, µM (highest dose often 59.6 µM), inactives show at the top dose activity, negative = inhibition, most hits filed as inhibitors | 290,000 compounds, 0.71% hits | A8B2U2 | purified Giardia FBPA; also: potency is read from the fitted curve at half-maximal effect; % is scaled to controls: 0 for no effect and ±100 for the full control effect; nearly all actives have a fitted effect of over 55% in size
Target sequence (A8B2U2 whole entry, looked up): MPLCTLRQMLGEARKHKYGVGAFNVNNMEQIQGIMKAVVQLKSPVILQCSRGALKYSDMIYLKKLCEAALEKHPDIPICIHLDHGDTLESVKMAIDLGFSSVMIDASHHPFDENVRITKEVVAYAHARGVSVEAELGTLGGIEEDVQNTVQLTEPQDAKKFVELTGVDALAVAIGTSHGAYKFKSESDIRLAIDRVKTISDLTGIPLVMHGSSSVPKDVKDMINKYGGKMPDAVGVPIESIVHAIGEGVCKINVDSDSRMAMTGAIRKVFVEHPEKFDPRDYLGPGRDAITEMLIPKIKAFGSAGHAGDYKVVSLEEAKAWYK
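40 nM FBPA preincubated 10 min at RT with compound (up to 57.5 uM final), then substrate plus GAPDH/TPI/NAD/arsenate coupling and diaphorase/resazurin added. Fluorescence read after 20 min at RT, 525/598 nm.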
LmPK inhibitor = inhibitors of Leishmania mexicana pyruvate kinase; Potency, µM (titrated, usually from 57.5 µM), for inactives: top-dose activity change, negative = inhibition, actives largely listed as inhibitors; Q27686; 290,000 compounds, 0.37% hits; purified LmPK, Kinase-Glo ATP luminescence, 1 h; also: potency is read from the fitted curve at half-maximal effect; % is scaled to controls: 0 for no effect and ±100 for the full control effect
Target sequence (Q27686 whole entry, looked up): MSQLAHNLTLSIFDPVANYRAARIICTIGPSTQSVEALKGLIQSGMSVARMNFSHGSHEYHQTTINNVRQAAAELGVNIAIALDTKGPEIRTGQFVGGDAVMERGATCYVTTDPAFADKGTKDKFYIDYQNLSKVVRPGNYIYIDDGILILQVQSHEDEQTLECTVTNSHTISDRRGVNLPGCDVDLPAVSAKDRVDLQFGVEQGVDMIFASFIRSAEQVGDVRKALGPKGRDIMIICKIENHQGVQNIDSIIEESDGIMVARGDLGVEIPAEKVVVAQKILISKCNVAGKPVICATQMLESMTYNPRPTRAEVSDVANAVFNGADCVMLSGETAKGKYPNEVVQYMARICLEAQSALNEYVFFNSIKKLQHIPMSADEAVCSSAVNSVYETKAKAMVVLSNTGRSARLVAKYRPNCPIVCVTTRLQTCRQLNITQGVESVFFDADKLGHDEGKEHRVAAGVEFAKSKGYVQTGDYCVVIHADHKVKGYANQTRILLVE
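In 50 mM imidazole pH 7.2 with 7 mM MgCl2, LmPK (0.1 nM) turned over PEP (0.5 mM) and ADP (0.1 mM) for 1 h at room temperature. Luciferase read-out of ATP.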
Tb PYK inh = T. brucei pyruvate kinase inhibition; Q57TT1; TbPYK enzyme, Kinase-Glo Plus ATP luminescence, 45 min; Potency, µM (top dose mostly 76.8 µM), inactives show at the top dose activity, negative = inhibition, most hits filed as inhibitors; 410,000 compounds, 0.12% hits; also: potency is read from the fitted curve at half-maximal effect; % is scaled to controls: 0 for no effect and ±100 for the full control effect; nearly all actives have a fitted effect of over 50% in size
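Glycolytic pyruvate kinase of T. brucei was incubated with substrate, test compound and 130 uM ADP for 45 minutes at room temperature. Luminescent Kinase-Glo Plus signal was measured after 10 minutes.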
Cycloheximide cs = affects cycloheximide protein synthesis inhibition readout, counter-screen; 300,000 compounds, 12% hits; AID 2314; max response, %; cell reporter, cycloheximide protein synthesis inhibition counterscreen; in the data active = max response mostly above about 13%, no sharp cut-off; inactive = mostly below about 14%; also: read at 38.3 µM for the half of the compounds with a filed dose; 0% is about no effect
Shiga toxin inh = inhibitors of Shiga toxin in Vero cells; Vero cells, Shiga toxin protein synthesis inhibition reporter; inhibition, % at 38.7 µM; 290,000 compounds, 9.2% hits; AID 2315; in the data active = inhibition mostly above about 28%, no sharp cut-off; inactive = mostly below about 43%; also: 0% is about no effect
RE007 growth inh = less growth of the S. pombe RE007 Vpr strain | S. pombe RE007 Vpr strain, BacTiter-Glo ATP luminescence, 24 h | Potency, µM (series often up to 92.2 µM), for inactives: top-dose activity change, negative = less growth, actives largely listed as inhibitors | 360,000 compounds, 0.21% hits; active = well fitted falling curve with a large enough effect; inconclusive = small, poorly fitted or top-dose-only effect; inactive = no such curve, though single readings can be large or run the other way; also: potency is read from the fitted curve at half-maximal effect; % is scaled to controls: 0 for no effect and ±100 for the full control effect; nearly all actives have a fitted effect of over 50% in size
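Fission yeast strain RE007, carrying one chromosomally integrated HIV-1 vpr copy, was seeded at OD 0.01 in PMG+AL medium with 23 nL pinned compound. After 24 h at 30 °C and 99% humidity, viability was read by BacTiter-Glo luminescence.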
Giardia growth = blocks growth of Giardia lamblia trophozoites; Giardia lamblia trophozoite growth inhibition; shares compounds with Giardia FBPA inh-1; 1,500 compounds, 5% hits; Potency, µM (doses to about 57.5 µM), inactives show at the top dose activity change, negative = inhibition, usual class: inhibitors;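 also: potency is read from the fitted curve at half-maximal effect; trophozoites exposed to compound for 48 h at 37 °C; % is scaled to controls: 0 for no effect and ±100 for the full control effect; nearly all actives have a fitted effect of over 70% in size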
Mammalian tox = counter-screen for Giardia aldolase inhibitors: mammalian cell toxicity | shares compounds with Giardia FBPA inh-1 | mammalian cell viability counter-screen, qHTS | Potency, µM (doses to about 57.5 µM), for inactives: at the top dose viability change, negative = toxicity, most hits filed as inhibitors | 1,500 compounds, 4% hits;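 also: Chinese hamster ovary cells used as mammalian cytotoxicity surrogate; viability measured as cellular ATP by luminescence; potency is read from the fitted curve at half-maximal effect; compound exposure lasted 48 h before reading; % is scaled to controls: 0 for no effect and ±100 for the full control effect; nearly all actives have a fitted effect of over 60% in size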
Giardia FBPA inh-2 = confirmation of Giardia fructose-bisphosphate aldolase inhibitors; shares compounds with Giardia FBPA inh-1; purified Giardia aldolase enzyme activity, qHTS; Potency, µM (doses to about 57.5 µM), for inactives: top-dose activity change, negative = inhibition, hits mostly inhibitors; 1,500 compounds, 5% hits; AID 2787; also: potency is read from the fitted curve at half-maximal effect; % is scaled to controls: 0 for no effect and ±100 for the full control effect; nearly all actives have a fitted effect of over 45% in size
Rabbit FBPA inh = rabbit FBP aldolase inhibition by Giardia aldolase hits | Potency, µM (doses to about 57.5 µM), for the others: at the highest dose activity, negative = inhibition, usual class: inhibitors | shares compounds with Giardia FBPA inh-1 | Rabbit muscle FBPA enzyme inhibition, selectivity counter-screen | 1,500 compounds, 4% hits; also: potency is read from the fitted curve at half-maximal effect; % is scaled to controls: 0 for no effect and ±100 for the full control effect; nearly all actives have a fitted effect of over 60% in size
GAPDH coupling = counter-screen for Giardia aldolase inhibitors: GAPDH coupling enzyme. 1,500 compounds, 6% hits. GAPDH coupling enzyme counterscreen, biochemical, qHTS. shares compounds with Giardia FBPA inh-1. AID 2795. Potency, µM (titrated, usually from 57.5 µM), inactives show at the highest dose activity change, negative = inhibition, hits mostly inhibitors; also: potency is read from the fitted curve at half-maximal effect; % is scaled to controls: 0 for no effect and ±100 for the full control effect; nearly all actives have a fitted effect of over 55% in size
An asterisk follows results filed as active; ! = a repeat was not active; [ ] = remark or other dose. Unless noted, calls follow the shape of the dose curve; as a rule, active = well fitted curve in the direction sought with a large enough effect; inconclusive = small, poorly fitted or top-dose-only effect, or another doubt; inactive = no such curve, though single readings can be large; an effect the other way counts as inactive or inconclusive.

For FC(F)(F)c1ccccc1NC1=NCCCS1 the results were Giardia FBPA inh-1 3%, LmPK inhibitor -1%, Tb PYK inh -7%, Cycloheximide cs -2, Shiga toxin inh -23 and RE007 growth inh 6%.
COc1ccc(C2CC(=O)N3CN(c4ccccc4F)CSC3=C2C#N)cc1OC (configuration not stated) was read as Giardia FBPA inh-1 2.8µM*, LmPK inhibitor 6%, Tb PYK inh 3.2µM*, Cycloheximide cs -6, Shiga toxin inh -26, RE007 growth inh -2%, Giardia growth inconclusive, Mammalian tox 5%, Giardia FBPA inh-2 inconclusive, Rabbit FBPA inh 32µM* and GAPDH coupling inconclusive.
For CCNC(=O)CC1C(=O)N(CC)C(=S)N1NC(=O)c1ccccc1 (configuration not stated) the results were Giardia FBPA inh-1 -7%, LmPK inhibitor -6%, Tb PYK inh 3%, Cycloheximide cs 0, Shiga toxin inh 2 and RE007 growth inh 5%.
CCOC(=O)N1CCC2(CC1)OC(=O)C(C)=C2C(=O)NCc1cccc(F)c1 was read as Tb PYK inh -1%[15.4 µM].
For CCOc1ccc(CN2CCN(S(=O)(=O)c3ccc(NC(C)=O)cc3)CC2)cc1 the results were Giardia FBPA inh-1 16µM*, LmPK inhibitor 1%, Tb PYK inh 15%, Cycloheximide cs 1, Shiga toxin inh -15, RE007 growth inh -1%, Giardia growth inconclusive, Mammalian tox 1%, Giardia FBPA inh-2 3%, Rabbit FBPA inh 7% and GAPDH coupling 4%.
`CC1(C(=O)Nc2ccc(Cl)c(C(F)(F)F)c2)Cc2c(-c3ccc4c(c3)OCO4)ccnc2O1` (configuration not stated) gave Tb PYK inh -7% and RE007 growth inh 0%.
For CN1CCc2c(sc(/N=C/c3c[nH]c4ccccc34)c2C#N)C1 the results were Giardia FBPA inh-1 18µM*, LmPK inhibitor -9%, Tb PYK inh -12%, Cycloheximide cs 10, Shiga toxin inh 13, RE007 growth inh -5%, Giardia growth 14%[10.4 µM], Mammalian tox -16%, Giardia FBPA inh-2 -25%, Rabbit FBPA inh -19% and GAPDH coupling inconclusive.
`Cc1cccc(C(=O)Nc2nnc(-c3cccnc3)o2)c1` gave Giardia FBPA inh-1 16µM*, LmPK inhibitor -7%, Tb PYK inh 1%, Cycloheximide cs 5, Shiga toxin inh 20, RE007 growth inh -4%, Giardia growth inconclusive, Mammalian tox inconclusive, Giardia FBPA inh-2 4%, Rabbit FBPA inh -1% and GAPDH coupling -1%.
Screening c1ccc(-c2n[nH]c(-c3ccccc3)c2-c2nc3ccccc3[nH]2)cc1 returned Giardia FBPA inh-1 -1%, LmPK inhibitor 1%, Tb PYK inh -12%, Cycloheximide cs -3, Shiga toxin inh -13 and RE007 growth inh -7%.
COc1ccc(OCCCc2c(C)n[nH]c2C)cc1 was read as Giardia FBPA inh-1 -21%, LmPK inhibitor 4%, Tb PYK inh -2%, Cycloheximide cs 5, Shiga toxin inh 8 and RE007 growth inh -17%.
`Cn1c(=O)[nH]c(=O)c2c1[nH]c(=S)n2CCCc1ccccc1` gave Giardia FBPA inh-1 3.5µM*, LmPK inhibitor -23%, Tb PYK inh inconclusive, Cycloheximide cs -1, Shiga toxin inh -3, RE007 growth inh 8%, Giardia growth -10%[38.3 µM], Mammalian tox -3%, Giardia FBPA inh-2 -12%, Rabbit FBPA inh 35µM* and GAPDH coupling -1%.
Screening CCn1ncc(-c2ccnc3cc(C(=O)O)nn23)c1C returned Giardia FBPA inh-1 16µM*, LmPK inhibitor -6%, Tb PYK inh 2%, Cycloheximide cs -2, Shiga toxin inh -24, RE007 growth inh -23%, Giardia growth 23%, Mammalian tox 25%, Giardia FBPA inh-2 -2%, Rabbit FBPA inh -4% and GAPDH coupling -2%.
Screening Cc1ccc(NC(=O)CN2CCN(C)CC2)cc1Br returned Giardia FBPA inh-1 16µM*, LmPK inhibitor -4%, Tb PYK inh -2%, Cycloheximide cs -1, Shiga toxin inh 2, RE007 growth inh 2%, Giardia growth inconclusive, Mammalian tox 2%, Giardia FBPA inh-2 0%, Rabbit FBPA inh 3% and GAPDH coupling 5%.
`Cc1cccc(OCc2n[nH]c(=S)n2-c2ccccc2)c1` gave Giardia FBPA inh-1 4%, LmPK inhibitor -1%, Tb PYK inh inconclusive, Cycloheximide cs -6, Shiga toxin inh -6 and RE007 growth inh 1%.
For O=C(O)c1cccc(-n2c(-c3cnccn3)n[nH]c2=S)c1 the results were Giardia FBPA inh-1 20µM*, LmPK inhibitor 3%, Tb PYK inh -19%, Cycloheximide cs 1, Shiga toxin inh 3, RE007 growth inh -2%, Giardia growth 10%[10.4 µM], Mammalian tox -1%, Giardia FBPA inh-2 0%, Rabbit FBPA inh 3% and GAPDH coupling 8%.
C=CCc1ccc(OCCn2cncn2)c(OC)c1 was read as Giardia FBPA inh-1 -2%, LmPK inhibitor -1%, Tb PYK inh 3%, Cycloheximide cs -2, Shiga toxin inh 3 and RE007 growth inh 4%.
For S=C(Nc1ccccn1)c1ccccn1 the results were Giardia FBPA inh-1 3.2µM*, LmPK inhibitor inconclusive, Tb PYK inh inconclusive, Cycloheximide cs 42*, Shiga toxin inh 71*!, RE007 growth inh -5%, Giardia growth -9%[38.3 µM], Mammalian tox 13µM*, Giardia FBPA inh-2 inconclusive, Rabbit FBPA inh -29% and GAPDH coupling inconclusive.
C=CCNC(=O)N1CCC(c2nc3ccccc3s2)CC1 was read as Giardia FBPA inh-1 -3%, LmPK inhibitor 0%, Tb PYK inh -6%, Cycloheximide cs 7, Shiga toxin inh -3 and RE007 growth inh 3%.
`O=C(c1cc(COc2c(F)cccc2F)on1)N1CCC(c2ccncc2)CC1` gave Giardia FBPA inh-1 2%, LmPK inhibitor 4%, Tb PYK inh -3%, Cycloheximide cs 7, Shiga toxin inh 28 and RE007 growth inh 1%.
O=C1c2cccc3c([N+](=O)[O-])ccc(c23)C(=O)N1CCc1ccccn1 was read as Giardia FBPA inh-1 1%, LmPK inhibitor -2%, Tb PYK inh 4%, Cycloheximide cs -2, Shiga toxin inh 1 and RE007 growth inh -9%.

Bioassay records: PubChem, National Center for Advancing Translational Sciences (NCATS)
